# The campaign covered roughly 410,000 compounds. About 5,000 (1.2%) were called active. Inconclusive results (about 13%) are left out. The full list was thinned out, with actives kept by preference. Values without a mark were called inactive. Calls come from the whole dose curve; as a rule, active = well fitted inhibition curve with a large enough effect; inconclusive = small, poorly fitted or top-dose-only effect; inactive = no such curve, though single readings can be large or run the other way.
# Test: qHTS for Inhibitors of TGF-b; note: nearly all actives have a fitted effect of over 65% in size
# Settings: HepG2 CAGA-GFP TGF-b/SMAD3 reporter, GFP fluorescence, 18 h, TGF-beta stimulated, 500 pg/mL final; series mostly up to 46.1 µM; activity, negative = inhibition: at the top concentration
# Summary of the method: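 Cell-based qHTS in HEPG2 carrying a CAGA-GFP Smad reporter; compounds added before 500 pg/mL final TGF-beta, 18 h incubation at 37 degrees C, GFP fluorescence quantified per cell by imaging cytometry.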
# % is set by controls: 0 for no effect and ±100 for the full control effect; potency is the fitted concentration of half-maximal effect.
SMILES,"activity, negative = inhibition",Potency
CCOC(=O)c1c(NC(=O)c2cc(CC)on2)sc(C(C)=O)c1C,8.3%,
CCOc1ccc(NC(=O)C2CCN(S(=O)(=O)c3cc(-c4noc(C)n4)ccc3C)CC2)cc1,-5.16%,
CCc1ccc(CNC(=O)C2CCN(c3nn4cc(-c5ccc(F)cc5)nc4s3)CC2)cc1,-1.09%,
O=S(=O)(NCCS(=O)(=O)N1CCN(c2ccccc2)CC1)c1ccc(Cl)cc1,-2.71%,
Cc1ccc(S(=O)(=O)c2c(Nc3cccc(Cl)c3)sc(C(=O)c3ccc4c(c3)OCO4)c2N)cc1,0.384%,
CCc1cc2c(cc(C(=O)OC)n2Cc2nc(-c3ccc(C)cc3)oc2C)s1,2.49%,
COCCNS(=O)(=O)c1cc(-c2nn3c(C)nnc3c3ccccc23)ccc1C,21.7%,
CCOc1ccc2nc(C(=O)N3CCCC(C)C3)sc2c1 (stereo unspecified),3.8%,
CCc1ccc(NC(=O)CCS(=O)(=O)c2cc3c(cc2Cl)NC(=O)CO3)cc1,5.48%,
COc1cccc(CNC(=O)c2cc(=O)[nH]c3ccc(S(=O)(=O)N4CCCCC4)cc23)c1,2.25%,
COc1ccccc1CNc1nc(Nc2ccccc2Cl)c2sccc2n1,-8.9%,
COc1ccc(-c2cn3nc(N4CCC(C(=O)Nc5cccc(C)c5C)CC4)sc3n2)cc1,0%,
Fc1ccc(Nc2nc(SCc3ccccc3Cl)nc3ccccc23)cc1,,17.8 µM (active)
O=C(Nc1nnc(SCc2c(Cl)cccc2Cl)s1)c1cccc([N+](=O)[O-])c1,-25%,
CCc1cccc(NC(=O)CSc2nccn2C)c1,-2.18%,
Cc1ccc(-c2nc3ccc(Br)cn3c2Cc2ccccc2C(F)(F)F)cc1,,14.1 µM (active)
CCCCCCC1(C)NC(c2ccc3c(c2)OCO3)=CC(c2ccccc2O)N1 (stereo unspecified),-2.64%,
Cn1c(=O)c2c(SCC(=O)NCC3CCCO3)nc(-c3ccccc3F)nc2n(C)c1=O (stereo unspecified),-1.79%,
Oc1ccc(CNc2ccccc2O)cc1,,12.6 µM (active)
O=C1c2ccccc2C(=O)N1c1ccc(S(=O)(=O)N2CCOCC2)c2ccccc12,3.68%,
COc1cccc(N2CC(NC(=O)/C=C\c3ccccc3)CC2=O)c1 (stereo unspecified),-8.37%,
COc1ccccc1-c1ccnc2[nH]n(-c3ccccc3)c(=O)c12,12.7%,
COc1ccc(Nc2ncc(C(=O)Nc3cc(C)ccc3OC)c3ccccc23)cc1,-2.57%,
COc1ccc(NC(=O)C2CCCN(S(=O)(=O)c3c(C)[nH]c(=O)[nH]c3=O)C2)c(OC)c1 (stereo unspecified),-24.4%,

SMILES,"activity, negative = inhibition",Potency
CN(c1ccccc1)S(=O)(=O)c1ccc(C(=O)N2CCN(c3ccccc3Cl)CC2)cc1,,15.8 µM (active)
COC(=O)c1ccc(-c2nc3cc(NC(C)=O)ccc3o2)cc1,1.43%,
CCNS(=O)(=O)c1ccc(NC(=O)CSc2nc(-c3ccco3)cc(C(F)(F)F)n2)cc1,0%,
COc1ccc(OCC(=O)Nc2cccc(C(=O)OCc3cc(=O)n4nc(C)sc4n3)c2)cc1,0.41%,
CCCOc1ccc(F)cc1-c1cc(C(=O)Nc2ccc(F)c(Cl)c2)[nH]n1,,11.2 µM (active)
O=S(=O)(c1ccccc1)N1CCc2ccccc21,-0.156%,
CN(Cc1ccccc1)C(=O)CCS(=O)(=O)c1cc(Br)cc2c1N(C(=O)C1CC1)CC2,0%,
CC(=O)Nc1c(C)nn(-c2ccccc2)c1N1CCC(C(=O)Nc2cc(Cl)ccc2C)CC1,-5.23%,
O=C(O)C1CC=CC2CCN(C3CCCCC3)C(=O)C21 (stereo unspecified),-5.85%,
COc1ccc(NS(=O)(=O)c2ccc(N3CCOCC3)c(NC(=O)c3ccccc3Br)c2)cc1,-32.2%,
COc1cc(C(=O)N2CCC(c3ccncc3)CC2)cc(OC)c1OC,0.25%,
COc1cc(CC(=O)Nc2nc(-c3ccc(F)c(F)c3)cs2)cc(OC)c1OC,,11.2 µM (active)
CN(C)c1ccc(/C=C2\C=Cc3ccccc32)cc1Br,-2.44%,
NC(c1csc(NC(=O)Nc2cccc(C(F)(F)F)c2)n1)C1CCCCC1 (stereo unspecified),,6.31 µM (active)
COc1ccc(NC(=O)CSc2nccn2C2CCCC2)cc1OC,0.0461%,
O=C(NCc1ccc2c(c1)OCO2)C12CC3CC(CC(C3)C1)C2,-11.2%,
CC(=O)Nc1cnc(-c2ccc(O)cc2C)cn1,22.5%,
Cc1ccc(Nc2nc(-c3ccc(O)cc3O)cs2)nc1,,12.6 µM (active)
O=C(COc1ccccc1C(=O)Nc1ccccc1)Nc1cccc(F)c1,-3.63%,
COc1cccc(Nc2nc(N)c([N+](=O)[O-])c(NCc3ccco3)n2)c1,-14.2%,
Cc1nnc(NCc2ccccc2)c2c1nnn2Cc1ccc(F)cc1,5.18%,
CN(C)c1ccc(/C=C/c2c3ccccc3nc3ccccc23)cc1,-19.8%,
O=C(COC(=O)c1ccccc1OCCOc1ccccc1)Nc1cccc(Br)c1,-6.6%,
Cc1nc(SCC(=O)Nc2ccc(C(=O)O)cc2)n[nH]1,-24.3%,

SMILES,"activity, negative = inhibition",Potency
CC1=Nc2cc(C(=O)NCc3ccc(C)cc3)ccc2Sc2ccc(Cl)cc21,-12.7%,
COc1ccc(C2=NC(c3ccncc3)=Nc3ccc(Br)cc3N2)cc1,-2.9%,
CC(=O)c1ccc[n+](C(C)CCC(C)[n+]2cccc(C(C)=O)c2)c1 (stereo unspecified),8.48%,
CSc1ccc(CCNC(=O)c2cc(C)nc3c2c(C)nn3-c2cccc(F)c2)cc1,-13.8%,
O=C(Nc1cc(C(F)(F)F)ccc1Cl)c1cc2nc(-c3ccc4c(c3)OCO4)cc(C(F)(F)F)n2n1,0.776%,
CC(=O)c1cccc(NC(=O)c2nc(-c3ccccc3)n(-c3cccc(C)c3)n2)c1,-25.9%,
O=C(Nc1ccc(Br)cn1)c1ccc([N+](=O)[O-])o1,,10 µM (active)
Cc1ccc(NC(=O)c2nc(S(=O)(=O)Cc3cccc(C)c3)ncc2Cl)cc1,,3.16 µM (active)
CCCc1cc(C(=O)Nc2ccc(Cl)cn2)cs1,-13.9%,
COc1ccc(-c2cc(NC=O)c3ncc(-c4cccc(C(=O)N(C)C)c4)n3c2)c(OC)c1,4.36%,
CCc1ccc(C(CNc2nc(C(F)(F)F)nc3ccccc23)N(C)C)cc1 (stereo unspecified),,11.2 µM (active)
Cc1c(C=O)c2ccccc2n1CCOc1ccccc1,-28.7%,
CC(C)C(=O)NC(NC(=S)NC1CCS(=O)(=O)C1)C(Cl)(Cl)Cl (stereo unspecified),-5.61%,
CN(C)c1ccc(/C=c2\[nH]c(=O)/c(=C/c3ccc(N(C)C)cc3)[nH]c2=O)cc1,9.71%,
CCOc1ccccc1N(CC)C(=O)Nc1cn(C)c(=O)c2ccccc12,-2.53%,
C=C1C=C(C(F)F)n2ncc(C(=O)NCCc3ccccc3OC)c2N1,-1.82%,
CCc1nc2c(OCc3ccc(Cl)cc3Cl)cccn2c1N(C)C(=O)C(C)C,,12.6 µM (active)
COC(=O)N/N=C/c1cn(CCCOc2ccc(C)cc2)c2ccccc12,,14.1 µM (active)
O=C(CSc1oc(-c2ccc(F)cc2)nc1S(=O)(=O)c1ccc(Br)cc1)NC1CCCCC1,11.8%,
CCN(CC)c1ccc(/C=C/c2c(C)cnc3ccc(C)cc23)cc1,-5.97%,
CCOC(=O)C1CCCN(CC(=O)Nc2cc(C)c3c(=O)oc4ccccc4c3n2)C1 (stereo unspecified),-2.9%,
O=C(Nc1ncccc1O)c1ccc(C(=O)c2ccccc2)cc1,-26.3%,
Cc1ccc(C)c(S(=O)(=O)N2CCN(CC(=O)Nc3ccc([N+](=O)[O-])cc3)CC2)c1,,8.91 µM (active)
NC(=O)CSc1oc(-c2cccs2)nc1S(=O)(=O)c1ccccc1,4.8%,

SMILES,"activity, negative = inhibition",Potency
COc1ccc(CNC(=O)c2cc3c(=O)[nH]c4ccc(C)cc4c3s2)c(OC)c1,-24.9%,
COc1ccc(C(CCN(Cc2ccc(OC)c(OC)c2)C(=O)CCl)c2ccccc2)cc1 (stereo unspecified),,14.1 µM (active)
CCN(CC)/[N+]([O-])=N/OCOC(=O)Cc1c(C)n(C(=O)c2ccc(Cl)cc2)c2ccc(OC)cc12,-15.9%,
COc1ccc(C2C(=O)N(C3CCCCCC3)CC(=O)N2CCc2ccc(Cl)cc2)cc1OC (stereo unspecified),-0.397%,
O=C(Cn1ncc2c3ccccc3n(Cc3ccccc3)c2c1=O)NC1CCCCCC1,-2.78%,
O=C(c1ccc2c(c1)N(Cc1ccccc1F)C(=O)c1ccccc1S2(=O)=O)N1CCOCC1,1.56%,
Cc1c(Cl)cccc1NC(=O)C1CCCN(C(=O)c2cnn(-c3ccccc3)c2-n2cccc2)C1 (stereo unspecified),,12.6 µM (active)
Cc1nc2ccccn2c(=O)c1NC(=O)c1c(F)cccc1F,-43.5%,
COc1ccc(CCNCc2c(C(=O)O)c(C)n(Cc3cccc(C)c3)c2C)cc1OC,5.3%,
CCOC(=O)c1cc(-c2ccccc2)n(-c2cccc(C(=O)Nc3cc(OC)cc(OC)c3)c2)c1C,-22.2%,
CSc1ncc(C(=O)NCc2ccccc2Cl)c(C(F)(F)F)n1,-10.3%,
CCCCS(=O)(=O)c1oc(-c2cccs2)nc1S(=O)(=O)c1ccccc1,,3.16 µM (active)
Oc1c(Cl)cc(Cl)c(Cl)c1Cc1c(O)c(Cl)cc(Cl)c1Cl,,5.62 µM (active)
Cc1nnc(SCc2cc(=O)c3cc(F)ccc3[nH]2)n1C,-0.0891%,
CCOC(=O)c1c(C)oc2cc(Sc3ccccc3)c(O)c(O)c12,,10 µM (active)
Cc1noc(C)c1S(=O)(=O)Nc1cc(C(F)(F)F)ccc1N1CCOCC1,-7.13%,
CCOC(=O)c1cccc(NS(=O)(=O)c2cn(C)c(C)n2)c1,1.9%,
CC(=O)N(CN1C(=O)C2CC=CCC2C1=O)c1cccc(Cl)c1 (stereo unspecified),-19.6%,
CN(CC(=O)Nc1cccc(C(F)(F)F)c1)S(=O)(=O)c1cccs1,-21.3%,
COc1ccc(CN2C(=O)C(CC(=O)NCc3cccc4ccccc34)CC(C(=O)N3CCOCC3)=C2C)cc1 (stereo unspecified),20.9%,
COc1ccccc1NC(=O)c1cc(Cl)nnc1Cl,2.59%,
CN1CCN(C2(CNC(=O)COc3ccc(C(C)(C)C)cc3)CCCCC2)CC1,-29.2%,
CN(C)C(=O)c1cccc(-c2cnc3c(NC=O)cc(-c4ccc(C(=O)N5CCOCC5)cc4)cn23)c1,-1.01%,
COc1ccc(-c2ccc(OC)c(C3C4C=CCC(C)C4C(=O)N3Cc3ccccc3)c2)cc1C (stereo unspecified),6.54%,

# — PubChem BioAssay AID588855 (National Center for Advancing Translational Sciences (NCATS), 2011)
